# Experimental data as given in ChEMBL document CHEMBL3988442, “University of Dundee, Small-Polar-MMV Screening Library” (2021).
# The whole screen tested about 48,000 compounds, of which about 13,000 (27%) showed an effect of 50% or more. The list shows a part of the results.
# Test system: Wolbachia pipientis
# Experiment: Anti-Wolbachia Cell-Based Screen
# Type: functional
# Design: scale not given: in the data most compounds retested in dose-response had high values
# Conditions: 5 µM
row,SMILES,Percent Effect [%]
1,CCc1noc(C(C)N2CCN(Cc3nc(C)c(C)o3)CC2)n1 (configuration not stated),17.35
2,Cc1nc(CN2CCC3(CC2)NC(=O)CC3c2ccncc2)cs1.O=C(O)C(F)(F)F.O=C(O)C(F)(F)F (configuration not stated),104.7
3,COc1cc(N(C)Cc2noc(CC(C)C)n2)ncn1,117.3
4,CN(C)C[C@@H]1CN(C(=O)Cc2ccc3ccccc3c2)C[C@@H]1CO,-10.12
5,CCc1c(C(=O)N2CCCN(C(C)=O)CC2)cnn1C(C)(C)C,7.313
6,O=C(NCC1CCCO1)c1cc(COc2ccccc2F)[nH]n1 (configuration not stated),-5.725
7,CCc1ncncc1C(=O)NCCNC(=O)c1ccc(C)c(F)c1,24
8,COc1ccc(C(=O)Nc2cccc(C(N)=O)c2)c(OC)n1,132
9,Cc1nc(CCN2CCCCC2)n(-c2ccc(F)cc2)n1,-12.73
10,CCS(=O)(=O)N1CC[C@H]2OCC[C@@]2(C(=O)NC)C1,-10.89
11,CCC(CC)C(=O)NCCc1ccn(-c2ccccc2)n1,133.4
12,COc1cccc([C@@H](C)n2ccnc2-c2cc3n(n2)CCNC3)c1,-10.36
13,CCCS(=O)(=O)NCc1cccnc1OCC,-4.428
14,COc1cccc(OC)c1-c1ccnc2cc(CC(=O)N(C)C)nn12,89.81
15,Cc1ccc(NCCCNC(=O)NCc2c(C)cc(C)[nH]c2=O)nc1,7.392
16,CCC1c2ccc(C)n2CCN1C(=O)Cn1cnc2sc(C)cc2c1=O (configuration not stated),132.6

row,SMILES,Percent Effect [%]
1,COc1cc(N2C[C@@H]3COC[C@]3(C(=O)NC3CC(F)(F)C3)C2)ncn1.O=C(O)C(F)(F)F,12.94
2,Cc1nc(C(C)C)ncc1C(=O)N1CCc2c(nc(N(C)C)[nH]c2=O)C1,-2.755
3,Cc1n[nH]c(C2CN(Cc3csc(C4CCCCC4)n3)CCO2)n1 (configuration not stated),-9.689
4,COc1ccc(S(=O)(=O)NCCCc2ccc(N(C)C)cc2)cc1F,8.354
5,O=C(c1cccn1Cc1cccs1)N1CCN(C2CC2)CC1,5.207
6,Cc1cnn(CC2CCCCN2Cc2noc(C3CC3)n2)c1 (configuration not stated),11.5
7,N#Cc1cccc(CN2CC3(CCCCN3c3cccnc3)CC2=O)c1.O=C(O)C(F)(F)F (configuration not stated),9.304
8,c1c[nH]c2nc(C3CCNC3)nc-2c1 (configuration not stated),89.57
9,CCC[C@@H]1CN(Cc2ccc(N(C)C)nc2)C[C@H]1N(C)C,-0.1894
10,Cc1cnn(C2CCCN(C(=O)COc3ccc(C(N)=O)cc3)C2)c1 (configuration not stated),-8.397
11,Cc1nnc([C@@H]2CCO[C@@H]3CCN(C(=O)Cc4ccsc4)C[C@@H]32)o1,-11.03
12,CNC(=O)c1cc2c(nc1NCC(C)C)CCN(S(=O)(=O)N(C)C)CC2,-14.23
13,COCC1c2nnn(CC3CC3)c2CCN1C(=O)c1ccncn1 (configuration not stated),-7.229
14,CCN(Cc1cccc2c1OCO2)C(=O)Nc1ccccn1,122.5
15,CCc1c(C)nn(CCNC(=O)c2csc(C)n2)c1C,-30.9
16,O=C(c1cncc(N2CCC(O)(CO)CC2)n1)N1CCCC1,-6.183
